From PubChem BioAssay (NCATS)
Inconclusive results are not listed. A call without a number means that no potency is given here. Calls of active or inactive are those of the source. Calls follow the shape of the dose curve; as a rule, active = well fitted inhibition curve with a large enough effect; inconclusive = small, poorly fitted or top-dose-only effect; inactive = no such curve, though single readings can be large or run the other way.

Assay: P-glycoprotein substrates identified in KB-3-1 adenocarcinoma cell line, qHTS therapeutic library screen (AID 1346986); also: nearly all actives have a fitted effect of over 60% in size;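 also: potency is for cytotoxicity meaning loss of cell viability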
Conditions: KB-3-1 parental cells viability, CellTiter-Glo, 72 h; series mostly up to 44.5 µM; activity change, negative = cytotoxicity: at the top concentration
Procedure, shortened: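 KB-3-1 parental cells and P-gp-overexpressing KB-8-5-11 (colchicine omitted during assay) plated at 500 cells/well, dosed in dose-response, incubated 72 h at 37 degree C. CellTiter-Glo luminescence read; KB-8-5-11 also tested with tariquidar.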
Potency is read from the fitted curve at half-maximal effect.

Row | Compound | Potency | outcome
1 | CN(CC1COCCO1)S(=O)(=O)Nc1ccc2ccc3ncc(-c4cnn(C)c4)cc3c(=O)c2c1 (stereo not given) | 11.6 µM (active) | 
2 | C=C1C(=O)O[C@@H]2C[C@]3(C)[C@@H](CCC(C)O)[C@@H]3C[C@H]12 (stereo not given in full) |  | inactive
3 | O=C(O)c1cc(N(Cc2ccc(C3CCCCC3)cc2)C(=O)c2ccc(Oc3ccccc3)cc2)ccc1O |  | inactive
4 | COc1ccc(NC(=O)C2C[C@H](C)CC[C@H]2C(C)C)cc1 (stereo not given in full) |  | inactive
5 | COc1c(C(C)C)c(O)c(O)c2c1C(OC)[C@H]1OC(=O)[C@@]23CCCC(C)(C)[C@H]13 (stereo not given in full) |  | inactive
6 | CNc1nc(Nc2ccc(C(=O)N3CCOCC3)cc2OC)nc2[nH]cc(Cl)c12 | 7.31 µM (active) | 
7 | CCC(C)C(=O)OC12C(OC(C)=O)C(C)C3(O)C(C=C(CO)CC4(O)C(=O)C(C)=CC43)C1C2(C)C (stereo not given) |  | inactive [at 17.4 µM]
8 | Fc1ccc(-c2nc(-c3ccccc3F)[nH]c2-c2ccncc2)cc1 |  | inactive
9 | CC(C)C[C@H](CO)Nc1nc(S[C@@H](C)c2ccccc2)nc2nc(N)sc12 |  | inactive
10 | COc1cc2ncc(-c3ccccc3)nc2cc1OC | 7.31 µM (active) | 
11 | CC#CC(=O)Nc1ccc2ncnc(Nc3cccc(Br)c3)c2c1 | 10.3 µM (active) | 
12 | CC1(C)CCC2(C(=O)OC3OC(COC4OC(CO)C(O)C(O)C4O)C(O)C(O)C3O)CCC3(C)C(=CCC4C5(C)CCC(OC6OCC(O)C(O)C6O)C(C)(C)C5CCC43C)C2C1O (stereo not given) |  | inactive [at 9.29 µM]
13 | C=C(C)C1=C[C@@]2(C)C(=CC1=O)CC[C@@H](O)[C@@H]2C |  | inactive
14 | CCN1CCC[C@@H]1CNC(=O)c1ccc2c(c1)NC(=O)c1cccc(C)c1S2 |  | inactive
15 | CCN(CC)C(=O)C(c1ccccc1)N1CCN(c2ccc(NC(=O)c3ccccc3-c3cccnc3)cc2F)CC1 (stereo not given) |  | inactive
16 | CC1OC2OC(=O)C3(C)CC4C5(CO5)C5=CC(=O)OC(C)(C)C5=CC(=O)C4(C)C(C1=O)C23 (stereo not given) |  | inactive [at 17.4 µM]
17 | C=C(COC(=O)C(O)C(O)CN)C12OC1C1(C)C(=CC2=O)C(O)C(O)CC1C (stereo not given) |  | inactive
18 | COc1cc(/C=C2\CC[C@H]3COC[C@@H](c4cc(F)c(F)c(F)c4)N3C2=O)ccc1-n1cnc(C)c1 |  | inactive

Row | Compound | Potency | outcome
19 | CC(C)(CO)c1cc2cc(NC(=O)C3(c4ccc5c(c4)OC(F)(F)O5)CC3)c(F)cc2n1CC(O)CO (stereo not given) |  | inactive
20 | C=C1CC[C@@H]2[C@](C)(CO)[C@H](O)CC[C@@]2(C)[C@@H]1C/C=C1/C(=O)OCC1OC(=O)/C(=C/CO)C(O)C[C@@H]1C(=C)CC[C@@H]2[C@](C)(CO)[C@H](O)CC[C@]21C (stereo not given in full) |  | inactive [at 17.4 µM]
21 | C=C1[C@H]2CC[C@H](C(=O)O)[C@@]23CC[C@H](C3)C1(C)C |  | inactive
22 | C=C1C(=O)O[C@@H]2[C@H]1CC[C@H](C)[C@]1(CCC(=O)O1)C2(C)O (stereo not given in full) |  | inactive
23 | O=C1NC(=O)C(c2cnc3ccccn23)=C1c1cn2c3c(cc(F)cc13)CN(C(=O)N1CCCCC1)CC2 | 5.8 µM (active) | 
24 | CO[C@H]1O[C@@H]2O[C@@]3(C)CCC4[C@H](C)CCC([C@H]1C)[C@]42OO3 (stereo not given in full) |  | inactive
25 | Cc1nc(C(=O)N2CCC[C@H]2Cc2nnc(-c3ccccc3)o2)c(-c2ccccc2F)s1 |  | inactive
26 | COC1CC(O[C@H]2CC[C@]3(C)C4CC[C@@]5(C)C(=O)[C@]4(CC[C@@H]3C2)CC[C@@H]5C2=CC(=O)OC2)OC(C)C1OC1OC(COC2OC(CO)C(O)C(O)C2O)C(O)C(O)C1O (stereo not given in full) | 3.48 µM (active) | 
27 | Cc1[nH]c2ccccc2c1CCNC(=O)c1cccs1 |  | inactive
28 | C1=C/COCc2cc(ccc2OCCN2CCCC2)Nc2nccc(n2)-c2cccc(c2)COC/1 | 4.61 µM (active) | 
29 | Nc1nc(Nc2ccc3c(c2)CCC(N2CCCC2)CC3)nn1-c1cc2c(nn1)-c1ccccc1CCC2 (stereo not given) | 11.6 µM (active) | 
30 | CN(C)c1ccc(NC(=O)NS(=O)(=O)c2ccc(Cl)cc2)cc1 |  | inactive
31 | C=CC(=O)N1CCC(Oc2cc3c(Nc4ccc(Cl)c(Cl)c4F)ncnc3cc2OC)CC1 | 13 µM (active) | 
32 | Cc1cccc(N2CCN(C(=O)c3cc(S(=O)(=O)N(C)C)ccc3N3CCCC3)CC2)c1C |  | inactive
33 | CC/C(C)=C/C(=O)OC1C(OC2(C)CCC3C(C4C(C)CCC42)C3(C)C)OC(C)C(O)C1O (stereo not given) |  | inactive [at 17.4 µM]
34 | CC(=O)OCC(=O)[C@@]12O[C@@H]1C[C@H]1[C@@H]3CC=C4C[C@@H](O)CC[C@]4(C)[C@H]3CC[C@@]12C |  | inactive
35 | C[C@@H]1O[C@@H](O[C@H]2[C@@H]3C=CO[C@@H](O[C@@H]4O[C@H](CO)[C@@H](O)[C@H](O)[C@H]4O)[C@@H]3[C@@]3(CO)O[C@@H]23)[C@H](O)[C@H](OC(=O)/C=C/c2ccccc2)[C@H]1O |  | inactive [at 17.4 µM]
